# Results published in PubChem BioAssay.
# Results with a measured potency or affinity are listed apart. The source made the active and inactive calls. The rule behind the calls is not given here.
# Experiment: A549 cell cytotoxicity, dose response, cytotoxicity control, plate reader, cherry-pick, antagonist series (AID 743412)
# Details: series mostly up to 26 µM; activity change, negative = cytotoxicity: at the top concentration
# 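Note: 0% = neutral control wells and -100% = positive control wells.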
row,SMILES,"activity change, negative = cytotoxicity"
1,Cc1ccc(-c2nnc(-c3ccccc3Br)o2)cc1,-15.7% (inactive)
2,O=C(Nc1nc(-c2ccc(S(=O)(=O)N3CCOCC3)cc2)cs1)c1ccccc1,1.95% (inactive)
3,O=c1c2c(nc3cc(-c4ccc(F)cc4)[nH]n13)CCCC2,2.92% (inactive)
4,CC(C)(C)c1ccc(C(=O)NCCOc2ccccc2F)cc1,7.43% (inactive)
5,COc1ccc(-n2nnnc2-c2nc3ccccc3s2)cc1,-7.93% (inactive)
6,Cc1ccc(-c2noc(-c3cccs3)n2)cc1,54.7% (inactive)
7,COc1ccc(-c2[nH]ncc2-c2ccc3c(c2)OCCO3)c(O)c1,-7.11% (inactive)
8,Cc1ccc2nc(-c3ccc(NC(=O)C(C)Sc4nncs4)cc3)sc2c1 (configuration not stated),-48.5% (inactive)
9,CC(C)(C)c1ccc(-c2nc(-c3ccncc3)no2)cc1,7.98% (inactive)
10,O=C(Nc1nc2ccccc2s1)c1ccc2sc([C@H]3C[C@H](O)[C@@H](CO)O3)nc2c1,-15.5% (inactive)
11,COc1ccc(-c2csc(NC(=O)c3ccc(OCC(=O)N4CCOCC4)c(OC)c3)n2)cc1,-12.6% (inactive)
12,COc1ccc(-n2ncc3c(N4CCC(C)CC4)ncnc32)cc1,-0.823% (inactive)
13,O=C(O)c1cccc(-c2noc(-c3cccc(Cl)c3)n2)c1,-0.606% (inactive)
14,COC(=O)c1ccc2nc(NC(=O)C(C)(C)C)sc2c1,20.9% (inactive)
15,O=C(Nc1cccc(O)c1)c1cc(-c2ccc3c(c2)OCO3)on1,11% (inactive)
16,Cc1c(NC(=O)c2ccc(-c3ccccc3)cc2)cccc1C(=O)O,-0.15% (inactive)
17,CN(C)c1ccc(C(=O)Nc2nc3c(s2)CCCC3)cc1,-19.1% (inactive)
18,COc1cc(NC(=O)c2cccc3c(-c4cccnc4)coc23)cc(OC)c1OC,2.96% (inactive)
19,Cc1csc(NC(=O)c2cnc3ccccc3n2)n1,-6.51% (inactive)
20,COc1ccc2sc(NC(=O)c3ccco3)nc2c1,-24.6% (inactive)

row,SMILES,"activity change, negative = cytotoxicity"
1,c1ccc(COc2ccc(OCCCN3CCCC3)cc2)cc1,-25.5% (inactive)
2,O=C(NC1(Cc2ccccc2)CCN(Cc2ccc(-c3ccccc3)cc2)C1=O)c1ccccc1 (configuration not stated),-10% (inactive)
3,CSc1ccc(NC(=O)Nc2cc(C)ccn2)cc1,6.17% (inactive)
4,C[C@@H]1CN([C@H](C)CO)C(=O)CCCn2nncc2CO[C@H]1CN(C)C(=O)Nc1cccc2ccccc12,-7.1% (inactive)
5,Cc1ccc(-c2cc(C(=O)N(C)Cc3cnn(C)c3C)c3cc(Br)ccc3n2)cc1,-8.84% (inactive)
6,CC(=O)N1CCCC(c2cc(C(=O)Nc3ccccc3)no2)C1 (configuration not stated),-8.24% (inactive)
7,COc1ccc(NC(=O)Nc2cccc([N+](=O)[O-])c2)cc1Cl,-43.4% (inactive)
8,CCCOc1ccc2cc(-c3ccccn3)c(=O)oc2c1,-25.3% (inactive)
9,COc1cccc(-c2cc(C(=O)Nc3cccc(O)c3)no2)c1,3.02% (inactive)
10,O=C(Cn1ncc(Cl)c(Cl)c1=O)c1ccc2c(c1)OCCO2,-71.9% (inactive)
11,Cc1ccc(-c2cnn3c(N4CCOCC4)cc(C)nc23)cc1,55% [at 12 µM] (inactive)
12,COc1ccc2nc(-c3ccc(F)cc3)sc2c1,22.4% (inactive)
13,CCOC(=O)c1sc(NC(=O)Nc2ccccc2F)nc1C,-9.54% (inactive)
14,COc1ccc(CC(=O)Nc2cccc(-c3nnc(-c4cccc(C)c4)o3)c2)cc1OC,9.32% (inactive)
15,Cc1ccc(-c2nnc(Nc3ccccc3)o2)cc1,-9.28% (inactive)
16,O=C(c1cc(-c2ccc(Cl)cc2Cl)on1)N1CCCC1,-5.78% (inactive)
17,COc1ccccc1CCn1cnc(-c2ccccc2OC)c1C(C)C,-11.8% (inactive)
18,Cc1ccc2nc(-c3ccc(NC(=O)COC(=O)c4ccco4)cc3)sc2c1,35.4% (inactive)
19,CCc1ccn2cc(-c3cc(-c4ccccc4)no3)nc2c1,-18.6% (inactive)

# Experiment: HepG2 cell cytotoxicity, dose response, cytotoxicity control, plate reader, cherry-pick, antagonist series (AID 743416)
# Details: series mostly up to 26 µM; activity change, negative = cytotoxicity: at the top concentration
row,SMILES,"activity change, negative = cytotoxicity"
1,Cc1ccc(-c2nnc(-c3ccccc3Br)o2)cc1,-3.72% (inactive)
2,CC(C)(C)c1ccc(C(=O)NCCOc2ccccc2F)cc1,-7.22% (inactive)
3,Cc1ccc2nc(-c3ccc(NC(=O)C(C)Sc4nncs4)cc3)sc2c1 (configuration not stated),-34.1% (inactive)
4,O=C(Nc1cccc(O)c1)c1cc(-c2ccc3c(c2)OCO3)on1,0.176% (inactive)
5,Cc1c(NC(=O)c2ccc(-c3ccccc3)cc2)cccc1C(=O)O,-3.78% (inactive)
6,CSc1ccc(NC(=O)Nc2cc(C)ccn2)cc1,-2.93% (inactive)
7,O=C(c1cc(-c2ccc(Cl)cc2Cl)on1)N1CCCC1,1.25% (inactive)
8,Cc1ccc2nc(-c3ccc(NC(=O)COC(=O)c4ccco4)cc3)sc2c1,9.1% (inactive)
